Measured values reported in PubChem BioAssay AID449762 (Southern Research Specialized Biocontainment Screening …, 2010).
In all, about 330,000 compounds went through this assay and about 1,900 (0.58%) were called active. Inconclusive results (about 4%) are left out. These entries were drawn from the full list. Potency and affinity values are given separately. A number with no mark means an inactive call. Rule as the data show it: inconclusive = inhibition above about 70% without an active follow-up result; inactive = below that.

test: M. tuberculosis growth inhibition, HTS (AID 449762);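 also: bacterial growth assessed after seven days of incubation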; conditions: M. tuberculosis H37Rv growth inhibition, 7H9 media; at 25 µM; hits give high values

Structure (SMILES) | inhibition [%]
COCC(=O)N1CCC(Oc2cccc(C(=O)NCc3ccccn3)c2)CC1 | -0.85
O=C(O)CCN1C(=O)C(=C2CCCCCC2)SC1=S | -3.58
CCCCN1C(=O)/C(=C2/C=CC=CN2C)SC1=S | -5.48
CCCCn1nc2cc(C(=O)NCc3ccc(OC(F)(F)F)cc3)ccc2c1OC | 6.36
O=C(NN1CCOCC1)C12CC3CC(CC(C3)C1)C2 | -3.63
COc1ccc2c3c([nH]c2c1)C1CC2C(CC(O)C(OC)C2C(=O)O)CN1CC3 (stereo not given) | -4.38
COc1ccc2c3c([nH]c2c1)[C@H]1C[C@H]2[C@H](C[C@@H](O)[C@H](OC)[C@H]2C(=O)O)CN1CC3 | 1.26
C=Cn1nc(C)c2ccccc2c1=O | -3.9
COC(=O)c1cc(=O)n(Cc2ccc(F)cc2)c(=Nc2ccccc2)s1 | 4.7
COC(=O)c1cc(=O)n(CCc2ccccc2)c(=Nc2ccc(F)cc2)s1 | 4.1
COc1cccc(NC(=O)[C@H](CC(C)C)NC(=O)N2CCn3c2nc2ccccc23)c1 | 11.4
NC(=O)[C@H](Cc1cc2ccccc2s1)NC(=O)[C@@H]1CC2(CC(c3cccc(NC(=O)[C@@H]4CCC(=O)N4)c3)=NO2)CN1C(=O)c1ccccc1 (stereo not given in full) | -4.74
NC(=O)C1CCN(CCCNC2CC(=O)N(Cc3ccc(N4CCCC4=O)cc3)C2=O)CC1 (stereo not given) | -6.69
Nc1cc(C(=O)OCC(=O)NNC(=O)c2ccccc2)ccc1Cl | 35.4
Nc1cc(C(=O)OCC(=O)NNC(=O)c2ccccc2F)ccc1Cl | 25.6
CCOc1cc(Cl)c(CNCCCN2CCOCC2)cc1OC | 5.34
CCOC(=O)c1c(C)[nH]c(C(=O)COC(=O)c2cc(C)oc2C)c1C | -7.77
N#Cc1ccc(-c2ccc3c(c2)OCO3)nc1SCC(=O)OCc1ccccc1 | -7.31
COc1ccc(-c2ccc(C#N)c(SCC(=O)NCCc3ccccc3)n2)cc1OC | 8.95
S=C(NC1CCCCC1)N1CCN(Cc2ccccc2Cl)CC1 | 1.74
COc1ccc2c(COC(=O)CCS(=O)(=O)c3ccccc3)cc(=O)oc2c1 | -17.5
O=c1[nH]c(CSc2ccccn2)nc2ccccc12 | 3.19
Cn1c(SCc2nc3ccccc3c(=O)[nH]2)nc2ccccc21 | 1.19
O=C(c1ccco1)N1CCN(C(=S)Nc2ccc(Br)cc2Cl)CC1 | -10.4

Structure (SMILES) | inhibition [%]
COC(=O)c1cc(-c2ccccc2)on1 | 69.8
COc1cccc(-c2cc(C(=O)O)no2)c1 | -0.44
CCOc1ccc(NC(=O)COc2nsnc2N2CCOCC2)cc1 | -1.39
CCN(c1ccccc1)S(=O)(=O)c1ccc(Cl)c(NC(=O)COC(=O)c2ccc[nH]c2=O)c1 | -8.08
CCCCCCn1nc(C(=O)OCC(=O)c2c(N)n(C)c(=O)n(C)c2=O)c2ccccc2c1=O | 9.07
COc1ccc(C2=NCCn3nc4cc(OC)ccc4c32)cc1 | 1.06
COc1ccc2c3n(nc2c1)CCN=C3c1ccc(Cl)cc1 | 4.84
O=C(NCCCn1ccnc1)c1cc2cc([N+](=O)[O-])ccc2oc1=O | -5.35
Cc1ccc2[nH]c(C)c(CCNC(=O)c3c(N)no[n+]3[O-])c2c1 | -0.11
O=C(NC1CCCCC1)C(c1cccs1)N(CC1CCCO1)C(=O)c1csnn1 (stereo not given) | -12
CC(=O)c1ccc(S(=O)(=O)N2CCc3ccccc3C2)cc1 | 0.34
CCOC(=O)N1CCN(C(=O)CSc2nnc(-c3ccccc3OC)o2)CC1 | 41.9
CC1CC(C)CN(C(=O)CSc2nnc(-c3ccc(Cl)s3)o2)C1 (stereo not given) | 20.5
O=C(c1cc2n(n1)C(C(F)(F)F)CC(c1ccc(F)cc1)N2)N1CCCC1 (stereo not given) | -3.19
O=C(Nc1cccnc1Cl)c1cccc(F)c1 | 9.84
CC(C)NC(=O)COC(=O)c1cc(Br)ccc1Cl | 21.9
CC(C)(C)NC(=O)COC(=O)c1ccc(F)cc1Cl | 49.4
COc1ccc(NC(=O)CCC(=O)Nc2nnc(C3CCCCC3)s2)c(OC)c1 | 7.63
OCC1(Cc2cccc(Cl)c2)CCCN(Cc2ccc(F)c(F)c2)C1 (stereo not given) | 16.1
Cc1cc(CN2CCCC(CO)(Cc3cccc(Cl)c3)C2)n[nH]1 (stereo not given) | 2.25
c1ccc(-c2nc3ccccc3[nH]2)cc1 | 9.27
c1ccc2nc3c(nc2c1)[nH]c1ccccc13 | -2.41
CC1(C)Cc2c(cnn2-c2cccc(F)c2)C(NC(=O)CSc2ccncc2)C1 (stereo not given) | -11.2
CCCCN1C(=N)N([C@@H](C)CN2CCC[C@H]2CN2C(N)=NC[C@H]2CC(C)C)C[C@H]1[C@H](C)CC | -9.24

Structure (SMILES) | inhibition [%]
O=c1c2ccccc2oc2ccc(NCCCn3ccnc3)cc12 | -0.23
O=c1c2ccccc2oc2cc(NCCCn3ccnc3)ccc12 | 64.1
Nc1c(C(=O)Nc2ccc3c(c2)OCCO3)nnn1Cc1ccc(Cl)cc1 | 0.83
CCN(CC)c1ccccc1 | 5.27
Nc1ccc(N(CCO)CCO)cc1 | 6.03
O=C(NCc1ccc(Cl)cc1)C1CCN(c2cnccn2)CC1 | 1.73
Cc1ccc(NC(=O)Cn2cccc2)cc1 | 3.9
CC(C)(C)c1csc(NNC(=O)c2ccc(Br)cc2)n1 | 66.5
COc1ccc2[nH]c3c(c2c1)CCN1C(=O)N([C@@H](C)C(=O)NCCc2ccc(OC)c(OC)c2)C(=O)[C@]31C | -11.9
CN(C)/C=C1\C(=O)N(c2ccc([N+](=O)[O-])cc2)N=C1c1ccccc1 | -2.09
CN(C)/C=C1/C(=O)N(c2ccc([N+](=O)[O-])cc2)N=C1c1ccccc1 | 0.35
NC(=O)c1ccsc1N | 6.02
NC(=O)c1ccc(Cn2c(C(=O)c3ccc(Cl)cc3)c3ccccc3[n+]2[O-])cc1 | 2.02
COCCn1c(-c2ccc(OC)cc2)cnc1SCC(=O)Nc1cccc2ccccc12 | 57.1
CCOc1ccc(CNc2ncc(-c3ccccc3)n2C)cc1 | 8.71
Cn1c(CCNC(=O)c2ccco2)nc2ccccc21 | -1.68
Cc1cccc(NC(=O)CCCNC(=O)c2ccc(Cl)cc2)n1 | -15.3
COc1cc(Cn2ccnc2)c(OC)cc1Cn1ccnc1 | 0.13
COc1ccc(NCc2ccc(OC)c(Cn3ccnc3)c2)c(OC)c1 | 17.3
CCCC(=O)Nc1ccc(-c2csc(NNC(C)=O)n2)cc1 | 8.91
CN(C)CCOc1ncnc2c1oc1ccccc12 | -7.93
CCc1nc(OCCN(C)C)c2oc3ccccc3c2n1 | 5.77
O=C(CCSc1nc(-c2ccco2)cc(C(F)(F)F)n1)NCc1ccccn1 | -4.91
Cc1nc2scc(-c3cccs3)c2c(=O)n1N | -9.74

Structure (SMILES) | inhibition [%]
Cc1ccc(C)n1-n1c(C)nc2scc(-c3cccs3)c2c1=O | 1.92
CCCCc1nn(-c2cc(Cl)ccc2OC)c2c1C(=O)CCC2 | -11.2
CCOC(=O)c1nn(-c2ccc(F)cc2)c2nc(CC(C)C)c(C#N)c(=O)n12 | -13.7
Cc1cccc(OC(C)C(=O)OCC(=O)N2CCN(c3ccccc3)CC2)c1 (stereo not given) | 69.9
CCc1cc(C(=O)OCC(=O)N2CCC(c3ccccc3)=N2)sc1C | 9.02
Cc1ccc(C(=O)OCC(=O)N2CCC(c3ccccc3)=N2)cc1 | -0.51
COc1ccc(NC(=O)c2cc(-c3cc(C)ccc3O)n[nH]2)cc1Cl | -5.54
CC(C)(Oc1ccc(Cl)cc1)C(=O)NCc1n[nH]c(=O)c2ccccc12 | -7.84
Cc1nn(C)cc1/C=N/NC(=O)C(C)(C)Oc1ccc(Cl)cc1 | -2.26
Cc1ccc(CNC(=S)Nc2ccc(C)c([N+](=O)[O-])c2)cc1 | 1.67
CCOc1ccc(NC(=S)Nc2cc(C)[nH]n2)cc1 | 11.8
Cc1ccc(NC(=S)Nc2cc(-c3ccccc3)[nH]n2)cc1Cl | 3.77
CCOc1ccc(NC(=S)/C(=C(\[O-])c2ccc(C)c([N+](=O)[O-])c2)[n+]2ccccc2)cc1 | -4.46
O=C(CN(C(=O)CNC(=O)c1cccs1)c1ccc(F)cc1)NC1CCCC1 | -5.64
Cc1ccc(C(=O)Nc2cnc3sc(C)nn3c2=O)cc1 | -8.53
CC1=C(C(=O)OCC2CCCO2)C(c2ccc(C)cc2)C2=C(CCCC2=O)N1 (stereo not given) | -4.69
COc1ccc(C2COc3cc(O)ccc3C2)c(OC)c1O (stereo not given) | -7.8
CCCSc1nnc(CSc2nc3nc(C)cc(C)n3n2)o1 | 6.82
CCCCSc1nnc(CSc2nc3nc(C)cc(C)n3n2)o1 | -4.57
CC1Cn2c(nc3sc4c(c3c2=O)CCC4)N1CCO (stereo not given) | 3.69
O=C(c1ccccn1)N1CCN(c2ccc(C(F)(F)F)cn2)CC1 | -9.2
Cc1ccc(C(=O)N2CCN(c3ccc(C(F)(F)F)cn3)CC2)cc1 | -8.18
CS(=O)(=O)N(CC(=O)Nc1ccc(C(N)=O)cc1)C1CCCCC1 | 0.92
